Screens from PubChem.
Rows were chosen to be rich in hits. Some 0.5% of all compounds tested hit in one or more screens of this group.
Tat export inh = inhibitors of E. coli Tat protein transport | E. coli MC4100 TorA-mCherry Tat export, fluorescence | inhibition, % at 10 µM | 340,000 tested, 0.036% active | AID 488895;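 active means mean replicate inhibition at least 50% and at least half of replicates individually reaching 50%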;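 further: exported cargo escapes ClpAP degradation while cytoplasmic cargo is degraded and loses fluorescence; 0% = median of neutral control wells and 100% = median of NaSCN control wells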
AddAB inh = less growth of phage-infected E. coli with AddAB; E. coli expressing H. pylori AddAB, absorbance growth; inhibition, % at 11.9 µM; 330,000 tested, 0.29% active; AID 435030; in the data active means inhibition above about 12%;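 further: 0% = vehicle wells of infected cells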
E coli growth-1 = bacterial growth inhibition, counter-screen for AddAB inhibitors | E. coli V3065 growth, OD600 absorbance, 18 h | inhibition, % at 11.9 µM | 330,000 tested, 0.27% active | AID 449728;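 active means inhibition above the campaign's mean inhibition across all tested compounds plus 3 SD, cut at about 9.9% in these data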;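 further: uninfected addAB+ strain grown without phage in ampicillin broth; 0% = DMSO wells and 100% = ciprofloxacin 0.95 µg/ml wells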
E coli growth-2 = E. coli growth inhibition | Escherichia coli growth, OD600, 23 h; active compounds read low | AID 1053175 | 330,000 tested, 0.21% active | OD600 absorbance (concentration not given with the values);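 active means OD600 absorbance below the run mean of sample wells minus 3.6 SD, in any replicate, cut at about 0.56 in these data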
phage Ecoli inh = E. coli growth loss with phage present | 360,000 tested, 0.26% active | growth absorbance | inhibition, % at 11.9 µM | AID 651602; in the data active means inhibition above about 11%
RecBCD conf = growth loss of phage-infected V66 E. coli, RecBCD confirmation screen | E. coli V66 + T4 2- phage, growth OD | inhibition, % at 11.9 µM | 890 tested, 45% active | shares compounds with phage Ecoli inh | AID 651982;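 active means mean inhibition over triplicates exceeding the hit threshold derived in the original primary screen, cut at about 11% in these data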
Ecoli viability = bacterial viability inhibition counter-screen for RecBCD; 890 tested, 29% active; AID 651983; inhibition, % at 11.9 µM; shares compounds with phage Ecoli inh; E. coli viability, absorbance (OD) growth; in the data active means inhibition above about 20%;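 further: E. coli strain V66 grown with compound alone and no phage infection; 0% = bacteria with DMSO vehicle only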
AddAB counter = growth loss of phage-infected AddAB E. coli, RecBCD counter-screen; shares compounds with phage Ecoli inh; E. coli expressing H. pylori AddAB + T4 phage, OD growth; gene 2 mutant T4, recBCD-deleted host; inhibition, % at 11.9 µM; 890 tested, 45% active;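 active means mean inhibition above the solvent-only control wells' mean plus 3 SD, cut at about 22% in these data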;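 further: higher means less bacterial growth from phage killing when AddAB is blocked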
Active calls of the source: *; . = not tested or not shown.

SMILES | Tat export inh | AddAB inh | E coli growth-1 | E coli growth-2 | phage Ecoli inh | RecBCD conf | Ecoli viability | AddAB counter
COC(=O)C1=C(C)N(Cc2ccccc2C(F)(F)F)C(=NCc2ccccc2)NC1c1ccc(C(F)(F)F)cc1 (stereo unspecified) | . | . | . | . | 13.3* | 1.3 | 1.5 | 7.9
O=C(Nc1ccccc1-c1nnn(CC(=O)N2CCOCC2)n1)c1ccc(F)cc1 | -3.3 | 1.7 | -0.5 | 0.67 | 11.4* | -3.8 | -4.7 | -0.4
CC(=O)c1cn(CC(=O)Nc2ccccc2)c2ccccc12 | -2.5 | 13.7* | 10.7* | 0.691 | 12.2* | 4.7 | 9.1 | 2.0
CCCOc1ccc(CNC(=O)c2ccc3nc(N4CCOCC4)sc3c2)cc1 | -12.5 | -0.7 | -0.8 | 0.747 | 25.5* | -0.6 | -0.3 | 4.0
FC(F)(F)c1cccc(NC(=S)NNC(=S)Nc2cccc(C(F)(F)F)c2)c1 | . | -3.1 | 0.2 | . | . | . | . | .
CCn1cc(C(=O)NN)c(=O)c2cc(F)c(N3CCOCC3)cc21 | 7.7 | -1.8 | 1.9 | 0.67 | 1.7 | . | . | .
O=C(NN=C1CCCc2oc(C(=O)O)cc21)c1ccccc1 | . | . | . | 0.7 | . | . | . | .
CCOC(=O)[C@@H]1[C@H]2COc3cc(OC)ccc3[C@@H]2N2C(=O)N(c3ccc(C(F)(F)F)cc3)C(=O)[C@@]12C | 1.6 | 1.8 | 0.7 | . | 3.4 | . | . | .
CCNS(=O)(=O)c1ccc(NC(=O)Cn2nc(C(F)(F)F)cc2C)cc1 | -10.1 | 11.2 | 10.5* | 0.685 | 12.0* | 4.5 | 5.5 | 7.4
CCOC(=O)c1cn(CC)c2ccc(Br)cc2c1=O | 0.1 | -0.6 | -0.2 | 0.689 | 1.1 | . | . | .
O=C(NCc1cccnc1)Nc1cccc(C(F)(F)F)c1 | 10.8 | . | . | 0.553 | 2.4 | . | . | .
COc1ccc(C2CC(=O)C=C(c3cccc(F)c3OC)C2)cc1 (stereo unspecified) | . | . | . | 0.698 | . | . | . | .
OCC1(CO)COC(c2ccccc2)=N1 | 16.4 | 0.5 | -0.9 | 0.631 | 0.0 | . | . | .
Oc1ccc(/C=N/N=C(c2ccccc2)c2ccccc2)c(O)c1O | 1.2 | 6.2 | 5.1 | . | 14.2* | 2.5 | 3.5 | 5.4
CCC(=O)NC(c1cccs1)c1cc(Cl)c2ccccc2c1O (stereo unspecified) | 0.7 | 3.5 | 1.1 | 0.695 | 2.0 | . | . | .
NC(=S)NN=Cc1nccc2c(C(F)(F)C(F)(F)C(F)(F)F)cccc12 | . | . | . | . | 14.6* | 2.8 | 2.6 | 20.4
Cc1ccc(NC(=O)Nc2ccccc2)cc1[N+](=O)[O-] | 1.8 | 5.6 | 5.1 | 0.54 | 8.8 | . | . | .
CCCNC(=O)c1nc(C)c(C)nc1C(=O)Nc1cccc(Cl)c1 | -0.7 | -1.2 | -2.0 | 0.651 | 67.1* | -1.7 | -2.3 | -4.1
CC(=O)NC(c1cccc([N+](=O)[O-])c1)c1ccc2cccnc2c1O (stereo unspecified) | -5.4 | . | . | . | 10.7 | . | . | .
CC(C)OC(=O)c1ccc(NC(=O)CSc2nc3ncccc3[nH]2)cc1 | -30.2 | 11.3 | 6.5 | 0.59 | 11.0* | 4.7 | 7.2 | 3.8
FC(F)(F)Sc1ccc(NC(=S)NCc2ccccc2)cc1 | -13.5 | 10.6 | 10.1* | 0.604 | 12.9* | 6.9 | 8.0 | 13.3
CC(C)COC(=O)C(C#N)=Cc1c[nH]c2ccccc12 | . | . | . | 0.695 | . | . | . | .
CCOC(=O)c1[nH]c2cc(OC)c(OC)cc2c1NC(=O)c1nonc1C | 3.4 | -0.2 | 0.2 | 0.715 | 14.0* | -0.3 | 0.7 | -0.5
S=C(NCc1ccccn1)NN=Cc1ccccn1 | -0.1 | . | . | . | 17.6* | 13.6* | 15.9 | 15.8
COC(=O)[C@@]1(Cc2ccc(F)cc2)C2c3cc(C(=O)N4CCCC4)n(CCc4ccccn4)c3CC2CN1C(=O)c1ccccc1 (stereo partly specified) | . | . | . | 0.712 | . | . | . | .
SMILES | Tat export inh | AddAB inh | E coli growth-1 | E coli growth-2 | phage Ecoli inh | RecBCD conf | Ecoli viability | AddAB counter
O=Cc1cc(N=Nc2ccccc2Cl)ccc1O | 0.2 | 7.3 | 7.2 | 0.683 | 12.5* | 4.8 | 6.6 | 0.9
CC(=NNc1ccc(C(F)(F)F)cc1[N+](=O)[O-])C(C)C | . | . | . | 0.648 | . | . | . | .
C[C@@]12C(=O)N(Cc3ccco3)CC(=O)N1C1c3ccccc3OCC1C2c1ccccc1 (stereo partly specified) | . | . | . | 0.722 | . | . | . | .
S=C(Nc1ccc(Br)cc1)NC1CCCCC1 | -0.2 | 8.0 | 6.0 | 0.665 | 11.9* | 2.6 | 4.7 | 4.9
O=[N+]([O-])c1ccc(N/N=C/c2ccc(O)c(O)c2O)c(S(=O)(=O)N2CCOCC2)c1 | 4.7 | . | . | . | 11.0* | 8.6 | 9.6 | 11.4
NC(N)=N/N=C/c1ccc(OCc2ccc(Cl)cc2)cc1 | 3.1 | 2.5 | 2.0 | . | 2.6 | . | . | .
CN(C)c1ccc(Nc2nc(N)c3ccccc3n2)cc1 | -4.4 | 1.2 | 3.5 | . | 1.8 | . | . | .
COC(=O)[C@@]1(Cc2ccc(OC)cc2)C2c3cc(C(=O)N(C)C)n(CCc4ccc(OC)c(Br)c4)c3CC2CN1C(=O)c1ccccc1 (stereo partly specified) | . | . | . | 0.761 | . | . | . | .
Cc1c(NC(=O)COc2cccc(F)c2)c(=O)n(-c2ccccc2)n1C | -2.7 | -0.1 | -0.5 | 0.701 | 2.5 | . | . | .
Cc1ccc(S(=O)(=O)Nc2cc(Cl)c(O)c3ncccc23)cc1 | -1.3 | 11.2 | 11.2* | . | 12.3* | 4.8 | 8.7 | 9.4
Cc1cccc(NC(=O)COC(=O)CN2CCCCCC2=O)c1C | -11.8 | -0.4 | -0.1 | 0.672 | 10.9* | 0.8 | 0.8 | -0.6
O=[N+]([O-])c1ccc(C=NN2CCNC2=S)o1 | . | . | . | . | 101.4* | 100.6* | 102.0* | 101.0*
CCOc1ccc(C(=O)/C=C/c2ccc(OC)c(OC)c2)cc1 | 4.4 | 1.2 | -0.9 | 0.684 | 0.9 | . | . | .
Oc1ccccc1C=NNC(=S)NN=Cc1ccccc1O | -2.3 | . | . | 0.571 | 12.7* | 12.9* | 13.4 | 37.6*
O=C(Nc1ccccc1)Nc1ccc(Br)c(Cl)c1 | -4.6 | 6.8 | 7.3 | 0.578 | 12.0* | 7.2 | 7.3 | 5.1
COc1cccc(OCc2cc(C=NNC(=O)c3nc(Cl)c(Cl)c(N)c3Cl)ccc2OC)c1 | . | . | . | 0.715 | . | . | . | .
C=CCn1c(=C(C#N)c2nnc3n2CCCCC3)sc(=Cc2ccc(F)cc2)c1=O | . | . | . | 0.676 | . | . | . | .
CCOc1ccc2c(c1)S/C(=C\c1cccs1)C(=O)N2 | -6.7 | 0.7 | 0.3 | 0.688 | 53.8* | 0.2 | 0.6 | 5.3
COc1ccc(-c2nn(-c3ccccc3)cc2C=NNC(=O)c2cccc(S(=O)(=O)Nc3ccccc3Cl)c2)cc1 | . | . | . | 0.699 | . | . | . | .
CC(C)N=c1scc(-c2cccs2)n1/N=C/c1ccc(O)c(O)c1O | -8.7 | 10.2 | 7.4 | . | 16.1* | -0.8 | -1.4 | 2.1
CCOC(=O)c1cn(-c2ccc(F)c(F)c2F)c2c(F)c(F)c(F)cc2c1=O | 4.0 | 2.6 | -1.2 | 0.688 | -1.1 | . | . | .
COC(=O)[C@@]1(Cc2ccccc2)C2c3cc(C(=O)N4CCCC4)n(CCSCCO)c3CC2CN1C(=O)c1ccccc1 (stereo partly specified) | . | . | . | 0.697 | . | . | . | .
Cc1ccc2ccc(C(Nc3ccccc3)c3ccc(Cl)cc3)c(O)c2n1 (stereo unspecified) | . | . | . | . | 11.8* | 0.9 | 2.8 | 2.4
NS(=O)(=O)c1ccc(CCNC(=O)CC(NC(=O)c2ccccc2Cl)c2ccccc2)cc1 (stereo unspecified) | 2.0 | -2.2 | -2.0 | 0.667 | 15.2* | -0.6 | -0.1 | 4.8
CC(=O)Nc1cccc(C(=O)/C=C/c2ccc(/C=C/C(=O)c3cccc(NC(C)=O)c3)cc2)c1 | . | 3.2 | 2.9 | . | 1.4 | . | . | .
CCCCC#Cc1cncc(C(=O)NN=Cc2cccc(OC)c2)c1 | . | . | . | 0.631 | . | . | . | .
